Values without a mark were called inactive.
How the values were obtained:
Test in all cases: log2 ratio of Biotin-Ahx-Ub-VS probe labelling (fragment/DMSO); higher = less target engagement (more negative = stronger competition), active = hit call of the paper (q ≤ 0.05, log2 ratio ≤ -1)
Conditions in all cases: compound concentration: 200 uM; treatment time: 3 h
OTUD6B = target: T1, OTUD6B (UniProt Q8N6M0)
T1 sequence (whole entry): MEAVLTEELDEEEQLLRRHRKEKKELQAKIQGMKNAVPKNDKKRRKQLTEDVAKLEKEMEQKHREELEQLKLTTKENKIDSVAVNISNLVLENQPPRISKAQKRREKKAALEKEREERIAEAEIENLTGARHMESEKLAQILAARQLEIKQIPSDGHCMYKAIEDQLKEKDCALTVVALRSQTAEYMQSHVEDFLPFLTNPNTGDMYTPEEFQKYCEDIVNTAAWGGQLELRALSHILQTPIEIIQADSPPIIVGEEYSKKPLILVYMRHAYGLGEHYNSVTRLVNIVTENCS
In short: (§1)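 HEK293T lysate (495 µg per sample, in Tris/CHAPS/IGEPAL buffer with protease inhibitors) was exposed in triplicate for 3 h to fragment at 200 µM or to vehicle, then to Biotin-Ahx-Ub-VS at 0.5 µM final for 1 h. Labelled DUBs were enriched on NeutrAvidin, digested with LysC and trypsin, and analysed by diaPASEF LC-MS/MS. Spectronaut label-free quantities were normalised to the global median, and values are average log2 ratios of fragment over vehicle from an unpaired t-test. Only proteins with ≥2 unique peptides were used.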

OTUD7B = target: T2, OTUD7B (UniProt Q6GQQ9)
T2 sequence (whole entry): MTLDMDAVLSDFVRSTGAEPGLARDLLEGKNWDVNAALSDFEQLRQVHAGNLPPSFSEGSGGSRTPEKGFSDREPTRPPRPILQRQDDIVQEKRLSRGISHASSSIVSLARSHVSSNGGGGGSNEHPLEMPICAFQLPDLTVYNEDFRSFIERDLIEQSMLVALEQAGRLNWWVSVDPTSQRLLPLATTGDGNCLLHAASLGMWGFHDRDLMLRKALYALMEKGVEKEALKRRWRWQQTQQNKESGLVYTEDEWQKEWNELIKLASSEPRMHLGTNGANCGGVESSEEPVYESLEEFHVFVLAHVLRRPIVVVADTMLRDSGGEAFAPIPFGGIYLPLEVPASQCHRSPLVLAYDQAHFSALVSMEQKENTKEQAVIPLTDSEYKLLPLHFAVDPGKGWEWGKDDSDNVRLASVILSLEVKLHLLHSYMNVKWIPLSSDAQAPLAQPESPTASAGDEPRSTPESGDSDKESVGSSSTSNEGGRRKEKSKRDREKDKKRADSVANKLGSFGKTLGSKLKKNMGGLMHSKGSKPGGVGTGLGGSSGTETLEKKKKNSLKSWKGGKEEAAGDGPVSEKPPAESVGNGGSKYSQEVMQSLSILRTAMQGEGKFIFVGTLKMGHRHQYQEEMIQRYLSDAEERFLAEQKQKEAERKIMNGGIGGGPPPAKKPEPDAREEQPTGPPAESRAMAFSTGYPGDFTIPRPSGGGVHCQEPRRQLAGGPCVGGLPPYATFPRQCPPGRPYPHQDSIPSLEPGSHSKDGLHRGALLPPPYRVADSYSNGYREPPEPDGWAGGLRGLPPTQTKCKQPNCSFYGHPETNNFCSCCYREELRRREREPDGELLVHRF
In short: as §1

PRPF8 = PRPF8 (UniProt Q6P2Q9)
In short: as §1

PSMD7 = target: T3, PSMD7 (UniProt P51665)
T3 sequence (whole entry): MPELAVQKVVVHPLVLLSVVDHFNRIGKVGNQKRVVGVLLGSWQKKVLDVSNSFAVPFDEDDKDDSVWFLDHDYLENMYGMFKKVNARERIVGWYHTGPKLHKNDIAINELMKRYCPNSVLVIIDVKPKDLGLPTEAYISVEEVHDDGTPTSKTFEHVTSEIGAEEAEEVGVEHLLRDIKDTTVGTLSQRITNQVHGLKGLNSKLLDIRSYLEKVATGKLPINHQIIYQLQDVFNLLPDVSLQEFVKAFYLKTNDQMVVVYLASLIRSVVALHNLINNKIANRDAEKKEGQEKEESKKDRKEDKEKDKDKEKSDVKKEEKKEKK
In short: as §1

UCHL1 = UCHL1 (UniProt P09936)
Sequence of UCHL1 (P09936 whole entry, looked up): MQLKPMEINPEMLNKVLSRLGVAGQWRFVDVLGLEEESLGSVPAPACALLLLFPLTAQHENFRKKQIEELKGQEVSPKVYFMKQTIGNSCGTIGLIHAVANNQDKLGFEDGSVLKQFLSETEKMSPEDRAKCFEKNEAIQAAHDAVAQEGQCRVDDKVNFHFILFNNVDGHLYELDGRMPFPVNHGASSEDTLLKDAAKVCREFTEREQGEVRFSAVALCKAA
In short: as §1

UCHL3 = target: T4, UCHL3 (UniProt P15374)
T4 sequence (whole entry): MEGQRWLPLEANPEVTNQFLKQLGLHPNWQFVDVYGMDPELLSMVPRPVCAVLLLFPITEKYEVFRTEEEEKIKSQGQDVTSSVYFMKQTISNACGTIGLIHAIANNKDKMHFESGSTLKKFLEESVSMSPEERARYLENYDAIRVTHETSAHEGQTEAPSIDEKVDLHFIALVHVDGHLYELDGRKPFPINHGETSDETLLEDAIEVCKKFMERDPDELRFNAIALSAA
In short: as §1

UCHL5 = target: T5, UCHL5 (UniProt Q9Y5K5)
T5 sequence (whole entry): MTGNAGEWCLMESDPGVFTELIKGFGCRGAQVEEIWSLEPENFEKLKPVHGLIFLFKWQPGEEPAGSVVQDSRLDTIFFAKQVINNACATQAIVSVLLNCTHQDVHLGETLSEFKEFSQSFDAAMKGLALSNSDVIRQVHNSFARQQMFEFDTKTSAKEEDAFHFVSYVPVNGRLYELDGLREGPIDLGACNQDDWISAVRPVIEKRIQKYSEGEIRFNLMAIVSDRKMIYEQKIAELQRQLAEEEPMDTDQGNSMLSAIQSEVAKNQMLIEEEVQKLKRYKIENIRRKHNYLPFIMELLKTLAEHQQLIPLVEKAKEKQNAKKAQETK
In short: as §1

USP10 = USP10 (UniProt Q14694)
Sequence of USP10 (Q14694 whole entry): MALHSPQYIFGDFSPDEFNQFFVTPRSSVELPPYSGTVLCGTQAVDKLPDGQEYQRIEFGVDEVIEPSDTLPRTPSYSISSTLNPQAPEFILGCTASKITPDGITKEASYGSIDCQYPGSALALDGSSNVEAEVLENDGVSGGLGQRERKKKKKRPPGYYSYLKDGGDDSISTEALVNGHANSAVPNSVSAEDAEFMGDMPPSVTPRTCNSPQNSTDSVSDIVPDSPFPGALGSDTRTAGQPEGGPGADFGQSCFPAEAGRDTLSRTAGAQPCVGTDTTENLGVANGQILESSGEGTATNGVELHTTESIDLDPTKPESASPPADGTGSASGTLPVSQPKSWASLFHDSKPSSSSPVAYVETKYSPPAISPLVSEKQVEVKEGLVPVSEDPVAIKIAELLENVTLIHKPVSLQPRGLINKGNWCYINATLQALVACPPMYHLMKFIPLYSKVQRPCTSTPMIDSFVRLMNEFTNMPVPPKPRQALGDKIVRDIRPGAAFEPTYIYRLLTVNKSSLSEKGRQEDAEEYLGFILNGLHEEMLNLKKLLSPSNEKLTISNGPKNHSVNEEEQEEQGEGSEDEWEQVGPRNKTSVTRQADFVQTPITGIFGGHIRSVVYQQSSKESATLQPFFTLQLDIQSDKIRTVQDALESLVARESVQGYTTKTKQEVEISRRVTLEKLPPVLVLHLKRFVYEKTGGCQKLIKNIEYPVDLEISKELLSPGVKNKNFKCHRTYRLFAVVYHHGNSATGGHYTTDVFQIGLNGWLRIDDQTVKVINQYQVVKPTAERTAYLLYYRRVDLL
In short: as §1

USP15 = target: T6, USP15 (UniProt Q9Y4E8)
T6 sequence (whole entry): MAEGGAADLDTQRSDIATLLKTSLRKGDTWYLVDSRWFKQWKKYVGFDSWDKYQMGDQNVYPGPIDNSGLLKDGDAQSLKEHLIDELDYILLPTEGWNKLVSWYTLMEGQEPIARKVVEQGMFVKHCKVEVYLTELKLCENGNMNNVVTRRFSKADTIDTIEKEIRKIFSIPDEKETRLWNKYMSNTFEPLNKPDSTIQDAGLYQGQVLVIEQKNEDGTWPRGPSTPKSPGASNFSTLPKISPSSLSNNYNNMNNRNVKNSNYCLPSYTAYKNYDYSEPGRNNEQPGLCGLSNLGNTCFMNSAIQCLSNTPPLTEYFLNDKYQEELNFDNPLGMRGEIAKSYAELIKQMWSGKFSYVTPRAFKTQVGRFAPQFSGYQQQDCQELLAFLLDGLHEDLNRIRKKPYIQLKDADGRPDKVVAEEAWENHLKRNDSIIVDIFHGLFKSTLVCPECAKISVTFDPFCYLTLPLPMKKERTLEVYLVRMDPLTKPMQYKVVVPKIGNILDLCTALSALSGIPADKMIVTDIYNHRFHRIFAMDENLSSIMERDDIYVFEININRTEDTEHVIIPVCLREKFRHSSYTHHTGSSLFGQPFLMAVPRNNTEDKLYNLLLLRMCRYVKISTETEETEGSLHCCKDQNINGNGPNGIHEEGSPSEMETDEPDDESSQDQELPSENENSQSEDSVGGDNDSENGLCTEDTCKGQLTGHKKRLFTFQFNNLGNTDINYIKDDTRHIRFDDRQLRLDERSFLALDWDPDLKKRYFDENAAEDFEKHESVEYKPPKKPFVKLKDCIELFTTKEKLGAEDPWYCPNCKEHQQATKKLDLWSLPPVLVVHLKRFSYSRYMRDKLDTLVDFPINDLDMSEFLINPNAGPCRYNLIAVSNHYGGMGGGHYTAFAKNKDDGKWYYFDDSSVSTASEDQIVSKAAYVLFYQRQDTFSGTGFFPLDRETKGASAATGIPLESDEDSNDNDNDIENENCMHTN
In short: as §1

USP16 = USP16 (UniProt Q9Y5T5)
Sequence of USP16 (Q9Y5T5 whole entry, looked up): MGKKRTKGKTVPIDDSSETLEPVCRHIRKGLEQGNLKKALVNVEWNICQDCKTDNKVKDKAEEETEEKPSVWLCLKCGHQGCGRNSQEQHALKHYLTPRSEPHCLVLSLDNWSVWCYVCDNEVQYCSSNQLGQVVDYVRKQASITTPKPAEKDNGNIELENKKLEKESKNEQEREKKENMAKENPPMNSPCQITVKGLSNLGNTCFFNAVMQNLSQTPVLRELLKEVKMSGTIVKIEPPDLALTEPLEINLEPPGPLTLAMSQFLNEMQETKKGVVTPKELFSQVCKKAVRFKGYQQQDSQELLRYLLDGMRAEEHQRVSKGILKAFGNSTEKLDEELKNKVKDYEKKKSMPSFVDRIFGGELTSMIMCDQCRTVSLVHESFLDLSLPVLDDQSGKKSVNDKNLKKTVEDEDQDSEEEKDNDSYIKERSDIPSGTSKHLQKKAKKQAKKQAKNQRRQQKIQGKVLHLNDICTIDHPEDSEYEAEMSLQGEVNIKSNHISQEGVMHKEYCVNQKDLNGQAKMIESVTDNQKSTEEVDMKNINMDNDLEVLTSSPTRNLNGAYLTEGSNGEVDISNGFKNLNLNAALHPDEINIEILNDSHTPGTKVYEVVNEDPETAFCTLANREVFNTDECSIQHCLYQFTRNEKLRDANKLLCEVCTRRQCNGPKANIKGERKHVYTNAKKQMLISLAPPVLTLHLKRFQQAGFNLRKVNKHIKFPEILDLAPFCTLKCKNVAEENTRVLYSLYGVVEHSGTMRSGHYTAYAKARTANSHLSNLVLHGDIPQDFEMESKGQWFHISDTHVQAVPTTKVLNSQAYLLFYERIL
In short: as §1

## O=C(CCl)N1CCC[C@@H]1c1ccon1
OTUD6B
  log2 ratio of Biotin-Ahx-Ub-VS probe labelling: -0.245
OTUD7B
  log2 ratio of Biotin-Ahx-Ub-VS probe labelling: -0.356
PRPF8
  log2 ratio of Biotin-Ahx-Ub-VS probe labelling: 0.0558
PSMD7
  log2 ratio of Biotin-Ahx-Ub-VS probe labelling: -0.283
UCHL1
  log2 ratio of Biotin-Ahx-Ub-VS probe labelling: -1.49 (active)
UCHL3
  log2 ratio of Biotin-Ahx-Ub-VS probe labelling: 0.0429
UCHL5
  log2 ratio of Biotin-Ahx-Ub-VS probe labelling: -0.401
USP10
  log2 ratio of Biotin-Ahx-Ub-VS probe labelling: -0.0611
USP15
  log2 ratio of Biotin-Ahx-Ub-VS probe labelling: -0.228
USP16
  log2 ratio of Biotin-Ahx-Ub-VS probe labelling: -0.0988

Reference: the supplement of paper PMC11732987, “Enantioselective OTUD7B fragment discovery through chemoproteomics screening and high-throughput optimisation” (Communications Chemistry, 2025)
